From PubChem BioAssay
Rango-impB inh: Rango-importin beta binding inhibition; Rango CFP/YFP FRET sensor + importin beta, 45 min; Potency, µM (titrated, usually from 92.2 µM), for the others: at the top dose inhibition of complex formation; hit rate 0.031% among 340,000; Q14974; calls by dose curve;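 also: 0% = DMSO wells and 100% = buffer wells lacking importin beta; nearly all actives have a fitted effect of over 15% in size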
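FRET biosensor Rango (snurportin 1 IBB between N-terminal EYFP and C-terminal Cerulean), 50 nM in PBS/1 mM DTT/0.02% Tween-20/0.1% BSA, preincubated 5 min RT with compound; 0.125 microM importin beta added, 45 min RT, CFP/YFP FRET ratio read.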
Tb PGK inh: inhibitors of T. brucei phosphoglycerate kinase. P07378. PGK/GAPDH coupled, Kinase-Glo luminescence, 60 min. Potency, µM (highest dose often 57.5 µM), for inactives: top-dose activity change, negative = inhibition, most hits filed as inhibitors. hit rate 0.043% among 380,000. AID 602233; also: % is scaled to controls: 0 for no effect and ±100 for the full control effect; nearly all actives have a fitted effect of over 60% in size
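Luminescent ATP detection (Kinase-Glo Plus) follows a 60-minute room-temperature incubation, with wells lacking PGK as controls. Buffer: 100 mM TEA (pH 7.6), 5 mM MgCl2, 0.01% Tween-20. Coupling enzyme GAPDH (100 nM final) supplies unstable 1,3-BPG in-well.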
Rango dissoc inh: inhibition of RanGTP-driven Rango-importin beta dissociation | O95149+P62826 | Biochemical FRET Rango-importin beta, RanGTP-induced dissociation | Potency, µM (top dose mostly 46.1 µM), for the others: at the top dose activity change, negative = inhibition | hit rate 0.071% among 340,000; calls by dose curve; also: % of control where 0% means no effect; nearly all actives have a fitted effect of over 45% in size
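Rango FRET biosensor (snurportin-1 IBB flanked by N-terminal EYFP and C-terminal CFP10) at 0.1 uM, with 0.25 uM importin beta in PBS, 1mM DTT, 0.02% Tween-20, 0.1% BSA. 0.6 uM Ran, 2mM GTP and 0.2 uM RCC1 were then added for 45 min at room temperature. Inhibition read as loss of FRET rise.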
Tb PFK block: blocks T. brucei phosphofructokinase; O15648; T. brucei PFK, ADP-Glo luminescence; Potency, µM (top dose mostly 57.5 µM), for the others: at the top dose activity, negative = inhibition, hits mostly inhibitors; hit rate 0.17% among 330,000; AID 485367;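 also: 0% = uninhibited 1x PFK enzyme wells and -100% = no-enzyme wells; nearly all actives have a fitted effect of over 60% in size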
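ADP-Glo luminescence quantified ADP after 45 min at room temperature, with 1.25 nM T. brucei PFK, 0.1 mM ATP and 0.5 mM fructose-6-phosphate in pH 8.0 TEA buffer. qHTS titrations up to 57 µM; curves classified by quality.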
PKM2 activator: PKM2 (human) enzyme activation | Potency, µM (highest dose often 57.5 µM), for inactives: top-dose activation, actives largely listed as activators | purified PKM2, Kinase-Glo ATP luminescence, activation; response scale: 0% is enzyme alone, no compound | hit rate 0.34% among 260,000; also: % is scaled to controls: 0 for no effect and ±100 for the full control effect; nearly all actives have a fitted effect of over 55% in size
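ATP formation by purified human PK-M2, quantified via coupled luciferase luminescence after 1 h at room temperature with 0.1 mM ADP and 0.5 mM PEP final.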
ELG1 repair inh: blocks ELG1-dependent DNA repair in HEK293T cells; HEK293T ELG1-luciferase reporter, luminescence, 16 h; DNA damage induced by 5-fluorouridine; Potency, µM (top dose mostly 46.1 µM), for the others: top-dose activity change, negative = inhibition, most hits filed as inhibitors; hit rate 2.3% among 330,000; AID 504467; also: % is scaled to controls: 0 for no effect and ±100 for the full control effect; nearly all actives have a fitted effect of over 55% in size
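DMSO vehicle served as the neutral condition. Each well held 2,000 cells given 5-fluorouridine plus compound; after 16 hr at 37 °C/5% CO2, ONE-Glo was added and luciferase measured 30 min later.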
ELG1 FLuc counter: luciferase inhibition in cell-free luciferin readout for ELG1 hits; hit rate 3% among 350; shares compounds with ELG1 repair inh; cell-free firefly luciferase luminescence counter-screen, ViewLux; Potency, µM (doses to about 46.1 µM), for inactives: at the highest dose activity change, negative = inhibition, actives largely listed as inhibitors; also: % is scaled to controls: 0 for no effect and ±100 for the full control effect
ELG1-Luc inh: inhibits ELG1-dependent DNA repair in HEK293T cells, confirmed | shares compounds with ELG1 repair inh | HEK293T ELG1-luciferase levels, luminescence; cells co-treated with 5-fluorouridine | Potency, µM (top dose mostly 46.1 µM), for inactives: top-dose activity change, negative = inhibition, most hits filed as inhibitors | hit rate 68% among 670 | AID 624248; also: % is scaled to controls: 0 for no effect and ±100 for the full control effect; nearly all actives have a fitted effect of over 55% in size
ELG1 MMS Luc: inhibits ELG1-dependent repair under MMS stimulation in HEK293T cells. HEK293T luciferase-tagged ELG1 level, MMS stimulated. shares compounds with ELG1 repair inh. Potency, µM (series often up to 46.1 µM), for the others: at the highest dose activity change, negative = inhibition, usual class: inhibitors. hit rate 53% among 670. AID 624249; also: % is scaled to controls: 0 for no effect and ±100 for the full control effect; nearly all actives have a fitted effect of over 60% in size
ELG1 5FU viab: confirmation of ELG1 repair inhibitors: viability with 5FU; AID 624250; Potency, µM (titrated, usually from 46.1 µM), inactives show at the highest dose activity change, negative = viability loss, hits mostly cytotoxic; cell viability with 5-FU, ELG1-dependent repair; shares compounds with ELG1 repair inh; 670 tested, under 10 active;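 also: ELG1-luc HEK293T cells cotreated with 5-fluorouridine at 10 µM final; viability measured 16 h after compound addition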
ELG1 MMS viab: confirmation of ELG1 repair inhibitors: viability with MMS; shares compounds with ELG1 repair inh; AID 624251; hit rate 33% among 670; Potency, µM (series often up to 46.1 µM), for the others: top-dose activity change, negative = viability loss, actives largely listed as cytotoxic; Cell viability with MMS, ELG1-dependent DNA repair;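 also: ELG1-luc HEK293T cells co-treated with 10 µM MMS; viability read 16 h after compound addition; % is scaled to controls: 0 for no effect and ±100 for the full control effect; nearly all actives have a fitted effect of over 60% in size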
Cell viab unstim: counter-screen for ELG1 repair inhibitors: unstimulated cell viability. shares compounds with ELG1 repair inh. cell viability counter-screen, unstimulated, luminescence. Potency, µM (doses to about 45.9 µM), for inactives: at the highest dose activity change, negative = loss of viability, hits mostly cytotoxic. hit rate 8% among 900. AID 624252;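 also: compound exposure lasted 16 hours before reading; % is scaled to controls: 0 for no effect and ±100 for the full control effect; nearly all actives have a fitted effect of over 55% in size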
FLuc biochem: counter-screen for ELG1 repair inhibitors: firefly luciferase inhibition; shares compounds with ELG1 repair inh; purified firefly luciferase, luminescence counter-screen; Potency, µM (highest dose often 57.5 µM), for inactives: at the top dose activity, negative = inhibition, most hits filed as inhibitors; hit rate 10% among 350; AID 624253; also: % is scaled to controls: 0 for no effect and ±100 for the full control effect
An asterisk follows results filed as active; i = inactive; ? = inconclusive; / = no result shown. Hits are enriched below; roughly 2.4% of the tested compounds scored in any of these assays. Unless noted, calls follow the shape of the dose curve; as a rule, active = well fitted curve in the direction sought with a large enough effect; inconclusive = small, poorly fitted or top-dose-only effect, or another doubt; inactive = no such curve, though single readings can be large; an effect the other way counts as inactive or inconclusive. Potency is read from the fitted curve at half-maximal effect.

SMILES	Rango-impB inh	Tb PGK inh	Rango dissoc inh	Tb PFK block	PKM2 activator	ELG1 repair inh	ELG1 FLuc counter	ELG1-Luc inh	ELG1 MMS Luc	ELG1 5FU viab	ELG1 MMS viab	Cell viab unstim	FLuc biochem
Cc1csc2c(N3CCN(C(=O)NC(C)(C)C)CC3)ncnc12	1%	10%	0%	-1%	-3%	?	/	/	/	/	/	/	/
Cc1sc2ncnc(NC3CCN(Cc4ccccc4)CC3)c2c1C	0%	4%	-6%	3%	1%	2.1µM*	/	?	1.3µM*	-4%	1.6µM*	?	/
Cc1ccc(C)c(N2CCN(C(=O)CCc3nc(-c4cccc(Cl)c4)no3)CC2)c1	0%	-5%	18%	-5%	/	?	/	/	/	/	/	-7%	/
O=C(OCC(=O)N1CCc2ccccc2C1)c1ccc(O)cc1	-1%	i	15%	-5%	/	?	/	/	/	/	/	/	/
O=C(Nc1ccc2c(c1)OCCO2)c1ccc(Br)c(S(=O)(=O)N2CCOCC2)c1	0%	-6%	10%	4%	0%	?	/	/	/	/	/	/	/
COc1cc(/C=C(\C#N)C(=O)Nc2cccc(C(=O)O)c2)ccc1OCc1ccc(Cl)cc1	-4%	?	13%	-3%	/	?	51%	/	/	/	/	11%	16µM*
Cc1ccc(-c2nc(NC(=O)c3cc(C(C)(C)C)nn3C)sc2C)cc1Cl	1%	i	0%	-15%	-8%	4.6µM*	/	?	-19%	3%	?	?	/
Fc1ccccc1-c1csc(=Nc2cccnc2)n1CCCn1ccnc1	?	-7%	-26%	0%	10%	10µM*	16%	13µM*	20µM*	1%	22µM*	?	?
